Measurements taken from PubChem BioAssay AID1159580 (chemical genetic matrix, 2015).
In all, about 5,500 compounds went through this assay and about 2,000 (36%) were called active. Inconclusive results (about 18%) are left out. No stated cut-off is given here; in the data, active means normalized growth mostly below about 0.91 (no sharp cut-off); inconclusive means no clear call, values can overlap the other calls; inactive means mostly above about 0.92. The list shows a part of the results.

Test: chemical genetic growth profiling, strain panel (AID 1159580);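 further: tested at 20 µM; growth read once vehicle control cultures reached saturation at 30 °C; 1 = growth at the plate median or of vehicle wells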
Settings: S. cerevisiae deletion strains, growth OD

Measured: normalized growth

CC(C)c1cccc(C(C)C)c1O
inactive: locus YAL013W, strain DEP1, stronger effect = lower value 1.01 | locus YAL021C, strain ccr4, stronger effect = lower value 1 | locus YAL026C, strain drs2, stronger effect = lower value 0.993 | locus YAL030W, strain snc1, stronger effect = lower value 0.985 | locus YAL040C, strain CLN3, stronger effect = lower value 0.998 | locus YBL061C, strain skt5, stronger effect = lower value 0.983 | locus YBR009C, strain hhf1, stronger effect = lower value 0.966 | locus YBR023C, strain chs3, stronger effect = lower value 0.977 | locus YBR171W, strain sec66, stronger effect = lower value 0.987 | locus YBR231C, strain swc5, stronger effect = lower value 0.997 | locus YBR279W, strain paf1, stronger effect = lower value 0.992 | locus YCL011C, strain gbp2, stronger effect = lower value 0.991 | locus YCL016C, strain dcc1, stronger effect = lower value 0.976 | locus YCL061C, strain MRC1 (second series), stronger effect = lower value 0.988 | locus YCL061C, strain MRC1, stronger effect = lower value 0.991 | locus YCL069W, strain vba3, stronger effect = lower value 0.992 | locus YCR088W, strain abp1, stronger effect = lower value 0.996 | locus YDL005C, strain med2, stronger effect = lower value 0.984 | locus YDL040C, strain nat1, stronger effect = lower value 0.976 | locus YDR001C, strain nth1, stronger effect = lower value 0.994 | locus YDR069C, strain doa4, stronger effect = lower value 0.981 | locus YDR137W, strain rgp1, stronger effect = lower value 0.966 | locus YDR150W, strain NUM1, stronger effect = lower value 0.993 | locus YDR159W, strain sac3, stronger effect = lower value 0.982 | locus YDR195W, strain ref2 0.951 | locus YDR297W, strain sur2, stronger effect = lower value 0.988 | locus YDR334W, strain swr1, stronger effect = lower value 0.988 | locus YDR335W, strain msn5, stronger effect = lower value 0.993 | locus YDR363W, strain ESC2, stronger effect = lower value 0.973 | locus YDR392W, strain spt3, stronger effect = lower value 0.869 | locus YEL003W, strain gim4, stronger effect = lower value 0.99 | locus YEL037C, strain rad23, stronger effect = lower value 0.986 | locus YEL061C, strain CIN8 (second series), stronger effect = lower value 0.986 | locus YER002W, strain NOP16, stronger effect = lower value 0.986 | locus YER015W, strain faa2, stronger effect = lower value 0.983 | locus YER016W, strain bim1, stronger effect = lower value 0.979 | locus YER111C, strain swi4, stronger effect = lower value 0.973 | locus YER155C, strain BEM2 (second series), stronger effect = lower value 0.996 | locus YFR010W, strain ubp6, stronger effect = lower value 0.978 | locus YGL167C, strain pmr1, stronger effect = lower value 0.972 | locus YGL173C, strain kem1, stronger effect = lower value 0.98 | locus YGL227W, strain vid30, stronger effect = lower value 0.988 | locus YGL240W, strain doc1, stronger effect = lower value 0.983 | locus YGL253W, strain hxk2, stronger effect = lower value 0.997 | locus YGR078C, strain PAC10, stronger effect = lower value 1 | locus YHR013C, strain ard1, stronger effect = lower value 1.03 | locus YHR027C, strain rpn1, stronger effect = lower value 0.99 | locus YHR030C, strain SLT2, stronger effect = lower value 0.94 | locus YHR079C, strain IRE1, stronger effect = lower value 0.954 | locus YHR142W, strain chs7, stronger effect = lower value 1.01 | locus YJL092W, strain hpr5, stronger effect = lower value 0.992 | locus YJL095W, strain BCK1 (second series), stronger effect = lower value 0.993 | locus YJL095W, strain BCK1, stronger effect = lower value 0.992 | locus YJL115W, strain asf1, stronger effect = lower value 0.983 | locus YJL129C, strain trk1, stronger effect = lower value 0.992 | locus YJL154C, strain vps35, stronger effect = lower value 0.99 | locus YJL164C, strain tpk1, stronger effect = lower value 0.979 | locus YJL166W, strain qcr8, stronger effect = lower value 0.986 | locus YJL187C, strain SWE1, stronger effect = lower value 0.994 | locus YJR066W, strain TOR1, stronger effect = lower value 0.935 | locus YJR075W, strain HOC1, stronger effect = lower value 1 | locus YKL160W, strain elf1, stronger effect = lower value 1 | locus YKR026C, strain gcn3, stronger effect = lower value 0.953 | locus YKR091W, strain srl3, stronger effect = lower value 0.984 | locus YLL001W, strain dnm1, stronger effect = lower value 0.988 | locus YLL026W, stronger effect = lower value 0.988 | locus YLL041C, strain sdh2, stronger effect = lower value 0.996 | locus YLR027C, strain aat2, stronger effect = lower value 0.993 | locus YLR113W, strain HOG1, stronger effect = lower value 0.996 | locus YLR221C, strain rsa3, stronger effect = lower value 1.01 | locus YLR258W, strain gsy2, stronger effect = lower value 0.991 | locus YLR262C, strain YPT6 (second series), stronger effect = lower value 0.97 | locus YLR320W, strain mms22, stronger effect = lower value 0.935 | locus YLR342W, strain FKS1, stronger effect = lower value 0.986 | locus YLR357W, strain rsc2, stronger effect = lower value 0.939 | locus YLR370C, strain arc18, stronger effect = lower value 0.996 | locus YLR384C, strain iki3, stronger effect = lower value 0.971 | locus YML120C, strain ndi1, stronger effect = lower value 0.98 | locus YMR058W, strain fet3, stronger effect = lower value 0.996 | locus YMR125W, strain sto1, stronger effect = lower value 0.988 | locus YMR129W, stronger effect = lower value 1 | locus YMR205C, strain PFK2, stronger effect = lower value 0.941 | locus YMR231W, strain pep5, stronger effect = lower value 0.992 | locus YMR263W, strain SAP30, stronger effect = lower value 1 | locus YMR307W, strain GAS1, stronger effect = lower value 1 | locus YNL071W, strain lat1, stronger effect = lower value 0.996 | locus YNL153C, strain GIM3, stronger effect = lower value 1.01 | locus YNL175C, strain NOP13, stronger effect = lower value 1.03 | locus YNL183C, strain NPR1, stronger effect = lower value 0.942 | locus YNL197C, strain WHI3, stronger effect = lower value 1 | locus YNL209W, strain ssb2, stronger effect = lower value 0.992 | locus YNL224C, strain SQS1, stronger effect = lower value 1.02 | locus YNL248C, strain rpa49, stronger effect = lower value 1.01 | locus YNL322C, strain KRE1 (second series), stronger effect = lower value 0.981 | locus YNL322C, strain KRE1, stronger effect = lower value 1.01 | locus YNR049C, strain mso1, stronger effect = lower value 0.983 | locus YOR001W, strain rrp6, stronger effect = lower value 0.997 | locus YOR070C, strain gyp1, stronger effect = lower value 0.99 | locus YOR080W, strain dia2, stronger effect = lower value 0.984 | locus YOR083W, strain WHI5 (second series), stronger effect = lower value 1.02 | locus YOR083W, strain WHI5, stronger effect = lower value 1.01 | locus YOR106W, strain vam3, stronger effect = lower value 0.991 | locus YOR231W, strain MKK1, stronger effect = lower value 0.914 | locus YOR265W, strain rbl2, stronger effect = lower value 0.991 | locus YOR270C, strain vph1, stronger effect = lower value 0.993 | locus YOR290C, strain snf2, stronger effect = lower value 0.918 | locus YPL051W, strain arl3, stronger effect = lower value 1 | locus YPL055C, strain LGE1, stronger effect = lower value 0.999 | locus YPL078C, strain atp4, stronger effect = lower value 0.994 | locus YPL106C, strain sse1, stronger effect = lower value 0.951 | locus YPL240C, strain hsp82, stronger effect = lower value 1.01 | locus YPL241C, strain CIN2, stronger effect = lower value 1.01 | locus YPL256C, strain CLN2, stronger effect = lower value 0.929
